# According to PubChem BioAssay (NCI):
# About 83,000 compounds went through this panel and 20% of them were active in at least one assay; those are over-represented in the sample as a whole.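 Plates (96-well) were seeded with cells, treated with compound at one concentration, and incubated for 48 hours before percent growth was determined.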 A number with no mark means an inactive call. The source made the active and inactive calls. Rule for the calls: active = growth percent below 10; inactive = the rest.
# Key:
# Assay in all cases: NCI-60 one-dose screen, 48 h (100 = growth as untreated, 0 = no growth, -100 = all killed)
# Details in all cases: 10 µM unless noted
# NCI-H23 lung = tested on: NCI-H23 lung
# NCI-H226 lung = tested on: NCI-H226 lung
# NCI-H322M lung = tested on: NCI-H322M lung
# HOP-62 NSCLC = tested on: HOP-62 NSCLC
# NCI-H460 lung = tested on: NCI-H460 lung
# HOP-92 NSCLC = tested on: HOP-92 NSCLC
# NCI-H522 lung = tested on: NCI-H522 lung
# A549/ATCC NSCLC = tested on: A549/ATCC NSCLC
# 786-0 renal = tested on: 786-0 renal
# COLO 205 colon = tested on: COLO 205 colon
# DU-145 prostate = tested on: DU-145 prostate
# K-562 leukemia = tested on: K-562 leukemia
# MALME-3M melanoma = tested on: MALME-3M melanoma
# MDA-MB-231 breast = tested on: MDA-MB-231 breast
# RXF 393 renal = tested on: RXF 393 renal
# SF-268 CNS = tested on: SF-268 CNS
# SF-295 CNS = tested on: SF-295 CNS
# SF-539 CNS = tested on: SF-539 CNS
# UACC-257 melanoma = tested on: UACC-257 melanoma
# M14 melanoma = tested on: M14 melanoma
SMILES,growth (NCI-H23 lung),growth (NCI-H226 lung),growth (NCI-H322M lung),growth (HOP-62 NSCLC),growth (NCI-H460 lung),growth (HOP-92 NSCLC),growth (NCI-H522 lung),growth (A549/ATCC NSCLC),growth (786-0 renal),growth (COLO 205 colon),growth (DU-145 prostate),growth (K-562 leukemia),growth (MALME-3M melanoma),growth (MDA-MB-231 breast),growth (RXF 393 renal),growth (SF-268 CNS),growth (SF-295 CNS),growth (SF-539 CNS),growth (UACC-257 melanoma),growth (M14 melanoma)
Cn1c2c(Cl)c(Cl)ccc2c2ccn3c(=O)c4ccccc4nc3c21,89%,90.8%,90.9%,68%,104%,92.7%,84.8%,108%,99.2%,100%,120%,109%,102%,99.5%,117%,105%,102%,95.7%,97%,101%
CC[C@]12C=CCN3CC[C@@]4(c5ccc(OC)cc5N(C)[C@H]4[C@@](O)(C(=O)OC)[C@@H]1OC(=O)CCC(=O)N[C@@H](Cc1c[nH]c4ccccc14)C(=O)OC)[C@@H]32,101%,104%,98.5%,90.1%,96.6%,66.8%,78.6%,86.8%,91.5%,98.8%,99.4%,85.7%,57.2%,67.6%,15.5%,85.5%,99.3%,102%,67%,97.3%
O=S(=O)(Nc1ccc(F)c(Cl)c1)c1ccc(-c2cnc(C3CC3)o2)cc1,24.8%,47.1%,45.7%,33.1%,10.5%,42%,-11.5% (active),21.4%,43.2%,-6.19% (active),16.3%,15.4%,45%,36.2%,-9.55% (active),52.2%,5.73% (active),-14.7% (active),48.2%,24.8%
Brc1cccc(-c2cc(-c3ccc4c(c3)OCCO4)[nH]n2)c1,42.5% [25 µM],25.2% [25 µM],46.2% [25 µM],20.4% [25 µM],10.3% [25 µM],62.8% [25 µM],-5.75% [25 µM] (active),25.7% [25 µM],40.8% [25 µM],-24.5% [25 µM] (active),21% [25 µM],14.7% [25 µM],49.1% [25 µM],33.4% [25 µM],-18.6% [25 µM] (active),50.5% [25 µM],0.112% [25 µM] (active),-14.1% [25 µM] (active),62.4% [25 µM],20.9% [25 µM]
COC1/C=C\OC2(C)Oc3c(C)c(O)c4c(O)c(c(CN(C)CCO)c(O)c4c3C2=O)NC(=O)/C(C)=C\C=C/C(C)C(O)C(C)C(O)C(C)C(OC(C)=O)C1C (stereo not given),91.9%,104%,97.8%,89.7%,103%,115%,87.8%,116%,95.9%,108%,116%,92.3%,84.2%,108%,98.5%,97.3%,113%,91.1%,105%,105%
COc1ccc2c(c1)C(=O)/C(=C/c1cccc(OCC(=O)Nc3nc4c(s3)CCCC4)c1)O2,-48.9% (active),101%,82.5%,99.3%,71.3%,-74.8% (active),-50.3% (active),54.6%,63.3%,-3.43% (active),32.9%,-46.8% (active),-67.6% (active),23.5%,-43.8% (active),-26.9% (active),52.1%,-83.2% (active),-22.4% (active),-27.4% (active)
C=C1C(=O)O[C@H]2[C@H]1CC/C(Cn1cc(Cc3c[nH]c4ccccc34)nn1)=C\CC[C@@]1(C)O[C@@H]21,37.1%,79.7%,85.1%,76.7%,79.7%,-8.55% (active),-79.2% (active),57.9%,-9.3% (active),-68.1% (active),20%,-12.9% (active),-40.6% (active),1.06% (active),-33.3% (active),35.1%,79.3%,-55.4% (active),43.8%,10.2%
COCCCN=C(N)c1ccc(NC(=O)c2ccc(C(=O)Nc3ccc(C(N)=NCCCOC)cc3)cc2)cc1,82.1%,90.7%,90.5%,81.6%,102%,134%,97.5%,106%,87.7%,105%,148%,66.8%,75.5%,112%,142%,103%,93.7%,98.5%,121%,80.3%
Nc1c(C(=O)Nc2ccccc2)sc2nc3c(cc12)CN(CCc1ccccc1)CC3,84.2%,89.8%,94.2%,99.2%,100%,75.5%,86.1%,107%,101%,116%,98.3%,82.2%,95.7%,90.4%,121%,93.2%,103%,95.3%,110%,108%
COc1ccc(-c2cc(C(=O)N=Nc3c(O)[nH]c4ccccc34)no2)cc1,101%,94%,103%,91.6%,102%,100%,82.4%,107%,104%,111%,104%,90.7%,102%,96.9%,102%,99.4%,102%,100%,114%,101%
CC1(C)CC(C(=O)OCCCCCCCCCCC[P+](c2ccccc2)(c2ccccc2)c2ccccc2)C(C)(C)N1O (stereo not given),-61.1% (active),-65.6% (active),-20.6% (active),-45.5% (active),-79.8% (active),-68.8% (active),-29.4% (active),-42.6% (active),-75.4% (active),-79.9% (active),-85.3% (active),-76.3% (active),-68.3% (active),-70.2% (active),-68.8% (active),-92.9% (active),-71.3% (active),-93.1% (active),-77.1% (active),-13.2% (active)
c1ccc2c(Nc3cccc4ccccc34)cccc2c1,73.4%,72.3%,103%,56.3%,42.9%,28.1%,46.4%,48.1%,81.2%,58.3%,86.4%,11.2%,50%,46%,83.8%,72.7%,69.1%,56.9%,80.3%,30.3%
CCN(CC)Cc1cc(Nc2c3ccccc3nc3cc(Cl)ccc23)ccc1O,-82.6% (active),-47.5% (active),-40.9% (active),-65.2% (active),-73.6% (active),-33.1% (active),-80.8% (active),-37.6% (active),-55.1% (active),-100% (active),-16.2% (active),-40.8% (active),-91.4% (active),-65.2% (active),-91.4% (active),-76.9% (active),-38.3% (active),-100% (active),-94.8% (active),-99.6% (active)
C=C1CC[C@@H]2[C@](C)(COC(C)=O)[C@H](OC(C)=O)CC[C@@]2(C)[C@@H]1CC(NCc1ccc(F)cc1)C1=CCOC1=O (stereo not given in full),57.9%,40.1%,72.5%,78.7%,55.2%,18.8%,20.9%,57.9%,86.8%,42.2%,69.8%,18.8%,65.1%,60.9%,80.6%,62.6%,96.1%,64.4%,45.8%,37.3%
CCN(CC)CC(C)Nc1ccc([N+](=O)[O-])c2sc3ccccc3c(=O)c12 (stereo not given),33.5%,24%,26.6%,46.2%,9.64% (active),7.52% (active),0.683% (active),14.2%,16.3%,10.8%,27.6%,-14.2% (active),-6.6% (active),51.5%,32.4%,27.3%,25%,29.5%,-10.4% (active),44.9%
